# PubChem BioAssay
# Activity calls are given as the source filed them. Rule as the data show it, unless noted: active = inhibition above about 80%; inactive = the rest.
# What was measured:
# [1] = LFS_MB_P medulloblastoma growth inhibition, cell-based, chromothripsis tumors, cisplatin or BGB combos (AID 1671449); conditions: LFS_MB_P medulloblastoma cells;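 also: cells exposed for 96 hours; 0% = vehicle DMSO and 100% = killing by high DMSO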
# [2] = HDN33 neuroblastoma growth inhibition, cell-based, chromothripsis tumors, cisplatin or BGB combos (AID 1671450); conditions: HDN33 neuroblastoma cells, stronger effect = higher value;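 also: cells exposed to compound for four days; 0% = vehicle DMSO and 100% = cell killing by high DMSO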
# [3] = ICB984 medulloblastoma cell growth inhibition, synergistic combos for chromothripsis tumors, cisplatin or BGB combos (AID 1671451; call rule not given here;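 also: cells exposed for 96 hours before readout; 0% = vehicle DMSO and 100% = killing by high DMSO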); conditions: ICB984 medulloblastoma cells, drug combinations, stronger effect = higher value
# [4] = LFS_MB_1R medulloblastoma cell growth inhibition, synergistic combos for chromothripsis tumors, cisplatin or BGB combos (AID 1671452); conditions: LFS_MB_1R medulloblastoma cells, stronger effect = higher value;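 also: cells exposed for 96 hours before readout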
# [5] = HTB85 osteosarcoma cell growth inhibition, synergistic combos for chromothripsis tumors, BGB or cisplatin IC20 combos (AID 1671453); conditions: HTB85 osteosarcoma cells, drug combinations, stronger effect = higher value;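 also: cells exposed for 96 hours before readout; 0% = vehicle DMSO and 100% = high DMSO killing control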
# [6] = CRL2098 osteosarcoma cell growth inhibition, synergistic combos for chromothripsis tumors, BGB or cisplatin IC20 combos (AID 1671454); conditions: CRL2098 osteosarcoma cells, drug combinations, stronger effect = higher value;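 also: cells exposed for 96 h before readout; 0% = vehicle DMSO and 100% = killing by high DMSO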
# [7] = HD-MB03 medulloblastoma cell growth inhibition, synergistic combos for chromothripsis tumors, BGB or cisplatin IC20 combos (AID 1671455; in the data active = inhibition above about 83%;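 also: 0% = vehicle DMSO and 100% = high DMSO as cytotoxic control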); conditions: HD-MB03 medulloblastoma cells, stronger effect = higher value
# [8] = UWB1.289 ovarian carcinoma cell growth inhibition, synergistic combos for chromothripsis tumors, BGB or cisplatin combos (AID 1671456); conditions: UWB1.289 ovarian carcinoma cells, stronger effect = higher value;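 also: cells exposed to compound for four days; 0% = vehicle DMSO and 100% = killing by high DMSO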
# [9] = LFS_MB_2R medulloblastoma cell growth inhibition, synergistic combos for chromothripsis tumors, cisplatin combos (AID 1671457); conditions: LFS_MB_2R medulloblastoma cells, stronger effect = higher value;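 also: cells exposed to compound for four days before readout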
# [10] = MDA-MB-436 breast carcinoma cell growth inhibition, synergistic combos for chromothripsis tumors, BGB or cisplatin combos (AID 1671458; call rule not given here;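 also: cells exposed for 96 hours; 0% = vehicle DMSO and 100% = killing by high DMSO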); conditions: MDA-MB-436 breast carcinoma growth inhibition, drug combinations, stronger effect = higher value
# [11] = UWB1.289_BRCA1 ovarian cancer growth, cell-based, BGB or cisplatin combinations (AID 1671459); conditions: UWB1.289 BRCA1 ovarian carcinoma, drug combinations, stronger effect = higher value
# [12] = human astrocyte viability loss, single and combined drugs, cytotoxicity control for chromothriptic childhood tumor combination screen, cell-based, BGB or cisplatin IC20 combos (AID 1671460); conditions: Human astrocytes, drug combinations, stronger effect = higher value;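 also: cells exposed to compounds for 96 hours before viability readout; 0% = vehicle and 100% = killing control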
# [13] = growth inhibition of BT084 medulloblastoma cells, cell-based, ICGC_MB145, cisplatin and BGB IC40 combos (AID 1671461); conditions: drug combinations, stronger effect = higher value;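 also: cells exposed to drugs for 96 hours; 0% = vehicle DMSO and 100% = high DMSO full killing control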
# [14] = growth inhibition of RCMB18 medulloblastoma cells, cell-based, cisplatin and BGB IC40 combos (AID 1671462); conditions: stronger effect = higher value;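 also: cells exposed to compound for four days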
# [15] = growth inhibition of CRL1545 osteosarcoma cells, cell-based, cisplatin and BGB IC20 combos (AID 1671464); conditions: stronger effect = higher value;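 also: cells exposed to compound for 96 hours before readout; 0% = vehicle DMSO and 100% = high DMSO killing control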
# [16] = measured here: combination with BGB IC40, at 0.05 µM
# [17] = measured here: with BGB IC20 combination, at 0.5 µM
# [18] = measured here: with cisplatin IC20 combination, at 0.5 µM
# [19] = measured here: combination with cisplatin, at 0.5 µM
# [20] = measured here: combination with cisplatin, at 5 µM
smiles,measurement,setting,value
O=C1N=c2ccccc2=C1c1c(O)[nH]c2ccccc12,inhibition,"[1]; at 0.5 µM, stronger effect = higher value",-10.5% (inactive)
same,inhibition,"[1]; measured here: combination with BGB IC20, at 0.005 µM",-1.18%
same,inhibition,"[1]; measured here: combination with BGB IC40, at 0.005 µM",-11.2%
same,inhibition,[1]; [16],-2.67%
same,inhibition,"[1]; measured here: combination with cisplatin, at 0.5 µM, stronger effect = higher value",-21%
same,inhibition,"[1]; measured here: combination with cisplatin, at 5 µM, stronger effect = higher value",114%
same,inhibition,"[2]; BGB combo, at 5 µM",61%
same,inhibition,[2]; at 0.5 µM,5.47% (inactive)
same,inhibition,"[2]; cisplatin combo, at 5 µM",51.4%
same,inhibition,[2]; [17],16.4%
same,inhibition,[2]; [18],-3.78%
same,inhibition,"[2]; single agent, at 5 µM",45.3%
same,inhibition,"[3]; BGB IC20 combo, at 0.005 µM",11.6%
same,inhibition,"[3]; BGB IC40 combo, at 0.005 µM",12.6%
same,inhibition,"[3]; BGB IC40 combo, at 0.05 µM",98.1%
same,inhibition,[3]; at 0.5 µM,-13.3% (inactive)
same,inhibition,"[3]; cisplatin combo, at 0.05 µM",98%
same,inhibition,"[3]; cisplatin combo, at 0.5 µM",-8.2%
same,inhibition,"[3]; cisplatin combo, at 5 µM",-23.1%
same,inhibition,"[3]; measured here: 5 uM single agent, at 5 µM",-12.3%
same,inhibition,[4]; at 0.5 µM,38.6% (inactive)
same,inhibition,[4]; [16],-8.14%
same,inhibition,[4]; [19],68.7%
same,inhibition,[4]; [20],104%
same,inhibition,[5]; at 0.5 µM,-27.2% (inactive)
same,inhibition,"[5]; measured here: with BGB IC20, at 0.5 µM",-36.8%
same,inhibition,"[5]; measured here: with BGB IC20, at 5 µM",49.4%
same,inhibition,"[5]; measured here: with cisplatin IC20, at 0.5 µM",-31.8%
same,inhibition,"[5]; measured here: with cisplatin IC20, at 5 µM",19.9%
same,inhibition,"[5]; single agent, at 5 µM",73.7%
same,inhibition,[6]; at 0.5 µM,-38.8% (inactive)
same,inhibition,"[6]; measured here: combination with BGB at IC20, at 0.5 µM",-85.6%
same,inhibition,"[6]; measured here: combination with cisplatin at IC20, at 0.5 µM",-13.6%
same,inhibition,[7]; at 0.5 µM,-7.99% (inactive)
same,inhibition,"[7]; measured here: combo with BGB at IC20, at 0.5 µM",-0.15%
same,inhibition,"[7]; measured here: combo with cisplatin at IC20, at 0.5 µM",-18.7%
same,inhibition,[8]; at 0.5 µM,-2.76% (inactive)
same,inhibition,"[8]; measured here: inhibition with BGB combination, at 0.05 µM",-4.21%
same,inhibition,"[8]; measured here: inhibition with cisplatin combination, at 0.05 µM",-14.6%
same,inhibition,[9]; at 0.5 µM,-4.68% (inactive)
same,inhibition,[9]; [19],-7.54%
same,inhibition,[9]; [20],96.6%
same,inhibition,[10]; at 0.5 µM,0.62% (inactive)
same,inhibition,"[10]; measured here: BGB combination, at 0.5 µM",-2.01%
same,inhibition,"[10]; measured here: BGB combination, at 5 µM",38.1%
same,inhibition,"[10]; measured here: cisplatin combination, at 0.5 µM",2.13%
same,inhibition,"[10]; measured here: cisplatin combination, at 5 µM",46%
same,inhibition,"[11]; BGB combination, concentration series, at 5 µM",47.2%
same,inhibition,[11]; at 0.5 µM,-5.34% (inactive)
same,inhibition,"[11]; cisplatin combination, concentration series, at 5 µM",63.2%
same,inhibition,[12]; at 0.5 µM,-0.99% (inactive)
same,inhibition,"[12]; measured here: combo with BGB IC20, at 0.5 µM",17.5%
same,inhibition,"[12]; measured here: combo with cisplatin IC20, at 0.5 µM",-29.2%
same,inhibition,[13]; at 0.5 µM,-8.62% (inactive)
same,inhibition,"[13]; cisplatin combination, at 0.5 µM",-4.64%
same,inhibition,"[13]; cisplatin combination, at 5 µM",99.5%
same,inhibition,"[13]; measured here: BGB IC40 combination 0.05 uM, at 0.05 µM",21.5%
same,inhibition,"[13]; single agent, at 5 µM",59.7%
same,inhibition,[14]; at 0.5 µM,50.6% (inactive)
same,inhibition,"[14]; cisplatin combo, at 5 µM",103%
same,inhibition,"[14]; measured here: BGB IC40 combination, at 0.05 µM",-10.1%
same,inhibition,[14]; [19],81.1%
same,inhibition,"[14]; single agent, at 5 µM",98.9%
same,inhibition,[15]; at 0.5 µM,7.46% (inactive)
same,inhibition,[15]; [17],-4.11%
same,inhibition,[15]; [18],11.3%
same,inhibition,"[15]; single agent, at 0.05 µM",-37%
same,inhibition,"[15]; single agent, at 5 µM",95.5%
